Hits are enriched below; roughly 2.1% of the tested compounds scored in any of these assays.
HSV augment: HSV replication enhancement | HSV replication augmentation in cells, fold increase | maximum fold increase | 0.005% of 220,000 active | AID 1956; in the data active means maximum fold increase above about 1.5; inconclusive means no clear call, values can overlap the other calls; tested in PC3 cells
Calpain2 inh: inhibitors of pig calpain II; AID 1236; 0.37% of 220,000 active; inhibition, % at 16 µM; purified calpain II, fluorogenic peptide substrate, 30 min;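 active means inhibition above about 50%, limit read from the data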
ROMK primary: modulators of human ROMK potassium channel | P48048 | Tet-inducible ROMK, thallium flux fluorescence; actives lie on both sides | B-score at 10 µM | 2% of 130,000 active | AID 1918;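 active means signal ratio slope over the read window, or its plate-corrected B-score, at least 3 SD from the plate mean, either direction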;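 further: B-score of the F/F0 ratio slope over 7 to 12 s after thallium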
Target sequence (P48048 whole entry, looked up): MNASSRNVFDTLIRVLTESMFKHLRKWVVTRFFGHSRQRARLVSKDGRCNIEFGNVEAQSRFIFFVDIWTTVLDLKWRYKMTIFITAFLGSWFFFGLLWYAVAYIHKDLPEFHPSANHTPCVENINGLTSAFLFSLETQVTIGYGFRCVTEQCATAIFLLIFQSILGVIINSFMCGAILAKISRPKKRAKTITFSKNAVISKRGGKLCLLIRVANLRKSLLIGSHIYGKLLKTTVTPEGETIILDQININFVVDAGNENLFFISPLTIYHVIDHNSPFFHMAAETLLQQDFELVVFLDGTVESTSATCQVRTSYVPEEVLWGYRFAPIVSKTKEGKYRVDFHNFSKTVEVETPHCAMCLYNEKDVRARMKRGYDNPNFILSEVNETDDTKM
Arbovirus inh: arbovirus infection inhibition | arbovirus infection cell-based antiviral screen | inhibition, % at 10 µM | 0.37% of 200,000 active | AID 1251; in the data active means inhibition above about 30%
HMGR II inh: E. faecalis class II HMG-CoA reductase inhibition; purified E. faecalis HMGR, NADPH absorbance 340 nm kinetic; inhibition, % at 10 µM; 0.41% of 190,000 active;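 active means inhibition above a set limit, the median over all tested compounds plus 3 SD, cut at about 9.5% in these data; inconclusive means no clear call, values can overlap the other calls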;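 further: enzyme runs in reverse so mevalonate oxidation gives rising NADPH absorbance; 0% = complete reaction with DMSO and 100% = background rate lacking mevalonate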
ROMK retest: confirmation of human ROMK potassium channel modulators. normalized thallium flux (F/F0 slope) at 10 µM. ROMK thallium flux, fluorescence ratio; hits give low values. 54% of 3,000 active. shares compounds with ROMK primary;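 active means Flux at 10 µM at least 3 SD below or above vehicle control mean in one or both replicates; inconclusive means no clear call, values can overlap the other calls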
Starred values were filed as active, the others as inactive; i = inactive; ? = inconclusive; . = no result shown; ! = a repeat was not active.

SMILES | HSV augment | Calpain2 inh | ROMK primary | Arbovirus inh | HMGR II inh | ROMK retest
Cc1ccccc1C=Nc1ccccc1C(N)=O | i | -447.3 | 2.77* | -16.6 | -0.4 | 0.0871
Cc1nc([N+](=O)[O-])c(Sc2nc3ccccc3n2C)n1Cc1ccccc1 | i | -4.4 | -2.97* | -29.2 | -0.4 | 0.0557*
COc1ccc(OCCOCCOc2ccc(C)cc2[N+](=O)[O-])cc1 | i | 12.7 | -0.153 | -0.7 | -11.7 | .
O=C(Cc1ccc(Br)cc1)Nc1ncc([N+](=O)[O-])s1 | i | 8.3 | -0.153 | . | . | .
CCCCCCOC(=O)C[N+](C)(C)CCOC1CC2CCC1(C)C2(C)C (configuration not stated) | i | -26.8 | . | 4.8 | 1.2 | 0.0445*
CCOC(=O)c1c(C)n(C)c2ccc(OC)c(NC(=O)CN3CCN(Cc4ccccc4)CC3)c12 | . | 10.8 | -3.25* | 3.2 | 5.5 | 0.0675*
O=C(Nc1cccc(N=Cc2cc(Br)cc(Br)c2O)c1)c1ccco1 | i | -22.3 | . | -23.7 | -5.5 | 0.11*
CCOC(=O)CSc1nc2c(sc(=S)n2Cc2ccco2)c(=O)n1-c1ccccc1 | i | -50.2 | -0.424 | 19.7 | -2.8 | .
CC1(C)CC(NC(=O)c2ccccn2)CC(C)(C)N1O | i | 29.3 | 0.493 | 1.2 | -2.9 | .
CCN(CC)c1ccc(S(=O)(=O)N2CCOCC2)cc1NC(=O)CSc1n[nH]c(N)n1 | i | -17.7 | . | . | . | .
CC1=Nc2cc(C(=O)NCCCOC(C)C)ccc2Sc2ccc(C)cc21 | i | -1.4 | 4.32* | -10.6 | -0.9 | 0.0914
O=C(c1ccccc1)c1cc(Cl)ccc1N1C(=O)C=CC1=O | i | 26.2 | -2.72* | 2.0 | -2.6 | 0.0619*
Cc1cc2c(ncn2Cc2ccccc2)c(N)c1C | i | -4.0 | 0.0297 | -5.1 | -2.8 | .
COc1ccc(C2CC(C)(c3ccc(OC)cc3)Nc3ccccc3N2)cc1 (configuration not stated) | i | -49.1 | . | . | . | 0.0872
CCCCN(C)S(=O)(=O)c1ccc(C(=O)Nc2nnc(-c3ccco3)o2)cc1 | i | -13.4 | 3.19* | -24.6 | 1.3 | 0.0914
Cn1c(=O)c2ncn(CC(=O)N/N=C/c3ccco3)c2n(C)c1=O | i | -0.7 | 0.215 | -9.8 | 2.8 | .
CCn1c(SCC(=O)Nc2cccc(C)c2)nc2nc3c(cc2c1=O)COC(C)(C)C3 | i | -4.6 | . | . | . | .
Cc1ccc2nsnc2c1NC(=O)CCl | i | -43.0 | -13.1* | 11.9 | -6.7 | 0.0789
CCN(c1ccccc1)c1ncnc2c1cnn2-c1ccccc1 | i | -4.6 | . | 0.2 | -6.5 | 0.0554*
CC1CN(C2=Nc3cccc4cccc2c34)CC(C)O1 (configuration not stated) | i | -103.2 | -1.85* | 9.5 | -0.2 | 0.0628*
N=c1n(Cc2ccccc2)c2ccccc2n1CC(O)c1ccco1 (configuration not stated) | ? | 5.7 | -2.47* | 4.5 | -2.0 | 0.0611*
Cc1cc(N2CCCCC2)nc(NCc2ccccc2)n1 | i | -0.3 | . | -19.9 | -7.3 | 0.0653*
CCc1ccc2[nH]c(=O)c(CN(CC3CCCO3)C(=S)NCc3ccco3)cc2c1 (configuration not stated) | i | -10.0 | -1.04 | . | . | .
COC(=O)CN1C(=S)N(Cc2ccccc2)C(=O)C1CC(=O)Nc1ccc(OC)cc1 (configuration not stated) | i | 35.4 | -0.391 | -8.1 | -3.8 | .
COC(=O)C(CC(=O)c1cccc(OC)c1)c1ccc(F)cc1 (configuration not stated) | i | -8.8 | -0.909 | -2.9 | 7.6 | .
SMILES | HSV augment | Calpain2 inh | ROMK primary | Arbovirus inh | HMGR II inh | ROMK retest
O=C(O)c1cc(-c2ccc(Cl)cc2)n(-c2ccccc2)n1 | . | -43.3 | 1.88 | 8.0 | 3.1 | .
CC1(C)C2CCC1(CS(=O)(=O)Nc1ccc(S(=O)(=O)N3CCCCC3)cc1)C(=O)C2 (configuration not stated) | i | 2.3 | . | 2.4 | -4.4 | .
O=C(COC(=O)C1CCN(C(=O)c2ccc(Cl)cc2)CC1)NC1CCS(=O)(=O)C1 (configuration not stated) | i | -3.1 | -0.244 | 7.5 | -4.2 | .
CC1c2ccsc2CCN1S(=O)(=O)c1cccs1 (configuration not stated) | ? | -3.6 | 0.171 | . | . | .
CC(=O)Oc1oc(-c2ccccc2)nc1C=Nc1ccc(N(C)C)cc1 | i | 23.0 | . | . | . | 0.0597*
COc1ccc(CCn2c(C)nc3ccccc3c2=O)cc1OC | i | -23.4 | 1.32 | 7.2 | -3.7 | .
Cc1ccc(C(=O)c2c(C)oc3c2C(=O)C(=O)c2ccccc2-3)cc1 | i | 26.1 | . | -41.0 | -7.1 | .

Source: PubChem (several laboratories)
